The results in this text go back to PubChem BioAssay.

SMILES strings stand for the structures. Where “and” joins values, the source holds several entries; their conditions need not be identical. Equal values may be shown once. Calls of active or inactive are those of the source.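 How the source made its calls, unless noted: active means thallium flux through the channel raised or lowered by more than 3 SD from vehicle-only wells, actives on both sides; inactive means the rest.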

Assay [1] can be described thus: Wnt pathway potentiators raising nuclear beta-catenin – imaging, WNT3A-conditioned medium, mouse C2C12, NPC library, primary screen (AID 1117326; in the data active means nuclear beta-catenin stimulation mostly above about 4.2%, no sharp cut-off; inactive means mostly below about 10%). Conditions: stronger effect = higher value.
Assay [2] can be described thus: stimulators of insulin release from INS-1E, primary screen, cell-based, 5 mM glucose, NPC library (AID 1117329;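 active means compound raises insulin release from rat beta cells at 5 mM glucose, no numeric limit stated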). Conditions: rat INS-1E insulin secretion, at 10 µM, stronger effect = higher value.
Assay [3] is described as follows: growth inhibition of GSK3B-pretreated HCT116 cells – cell-based, CellTiter-Glo, 0.2 to 20 µM (AID 1117336;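 active means compounds lowering colon cancer cell viability after pretreatment blocking the GSK3B kinase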). Conditions: HCT116 viability after GSK3B inhibitor, at 20 µM, stronger effect = higher value.
Assay [4] is described as follows: inhibition of endothelial tube formation, primary screen, imaging, VEGF stimulated, CD31 staining, tube area, NPC library (AID 1117340;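 active means compound that reduces growth-factor-driven endothelial tube area in a mixed cell culture, no cutoff stated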). Conditions: VEGF-stimulated ADSC/ECFC co-culture, at 10 µM, stronger effect = higher value.
A short description of assay [5]: GLP1 release stimulators, primary, NCI-H716, NPC library (AID 1117341;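 active means compound raises GLP1 secretion from the human gut endocrine cells, with no numeric limit stated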). Conditions: NCI-H716 cells, at 10 µM, stronger effect = higher value.
A short description of assay [6]: HCT116 colon cancer cell growth inhibition, primary screen, CellTiter-Glo luminescence, NPC library (AID 1117342;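 active means compounds that lower survival of HCT116 colon cancer cells in the luminescence readout, no numeric limit stated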). Conditions: at 20 µM (top of the series).
Assay [7] is described as follows: reduced SW480 viability measured with CellTiter-Glo, NPC library, primary (AID 1117343;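 active means compounds that lower viability of the colon cancer cells in the luminescence readout, with no numeric limit stated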). Conditions: CellTiter-Glo luminescence; at 20 µM (top of the series).
Assay [8] can be described thus: NPC library primary testing for decreased DLD-1 cell viability via CellTiter-Glo (AID 1117346;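 active means compounds that lower survival of DLD-1 colon cancer cells in the luminescence readout, no cutoff given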). Conditions: DLD-1 viability, CellTiter-Glo luminescence; at 20 µM (top of the series).
For assay [9], the target named is 6-phosphogluconate dehydrogenase, decarboxylating (Homo sapiens) (UniProt P52209). In words: inhibition of human phosphogluconate dehydrogenase – biochemical, recombinant enzyme, NADPH absorbance, primary screen (AID 1159550;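 active means at least 20% inhibition of 6-phosphogluconate dehydrogenase activity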). Conditions: recombinant 6PGD, NADPH absorbance 341 nm; at 10 µM; stronger effect = higher value.
Assay [10] in a line: EMT-state selective cytotoxicity in co-culture – imaging, PC-3E GFP, TEM4-18 mCherry, primary screen (AID 1345086;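 active means compounds killing one labelled cell type while sparing the other, by normalised counts and ratio limits, not self-fluorescent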;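 on all read-outs here: cells exposed to compound for 72 h before imaging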;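 on red/green cell ratio (normalised): normalised mesenchymal count divided by normalised epithelial count so high means epithelial killing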). Conditions: PC-3E GFP / TEM4-18 mCherry co-culture, imaging cell counts, at 1 µM; for red/green cell ratio (normalised): actives lie on both sides, counts scaled to control wells, 1 = unselective.
Assay [11] can be described thus: MELAS cybrid and Rieske KO viability enhancers – cell-based, MELAS cybrids, Rieske KO mouse fibroblasts, CellTiter-Glo, primary screen (AID 1508586;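 active means mean z-score across replicates of 1.96 or higher in either the MELAS or the Rieske mutant cell line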;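 further: z relative to plate mean and SD of compound and empty wells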). Conditions: low glucose.
The target of assay [12] is NAD(+) hydrolase SARM1 (Homo sapiens) (UniProt Q6SZW1). Briefly: blocking NAD cleavage by SARM1 SAM-TIR – cell lysate, NAD-Glo luminescence (AID 1508614;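 active means compound whose remaining NAD level is above about 45 nM, limit read from the data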). Conditions: SAM-TIR HEK293T lysate NADase, at 1 µM, stronger effect = higher value.
The subject of another assay is F380Y. Briefly: BK channel mutant inhibitors and activators – cell-based, U2OS BacMam, thallium flux, beta subunits, selectivity assay, profiling panel (AID 1259406).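 Further: initial slope of Thallos dye fluorescence rise after thallium is added; log ratio against the mean of 0.3% DMSO vehicle wells on the same plate.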 Conditions: U2OS BacMam BK variants, at 30 µM.
For the next assay, the system named is F380Y/beta1. Described as above. Conditions: U2OS BacMam BK variants, at 30 µM.
Another assay has as its system F380Y/beta2Delta. The description is as above. Conditions: U2OS BacMam BK variants, at 30 µM.
The next assay relates to F380Y/beta4. The assay is described as above. Conditions: U2OS BacMam BK variants, at 30 µM.
The target in assay [13] is Calcium-activated potassium channel subunit alpha-1 (Homo sapiens) + Leucine-rich repeat-containing protein 26 (Homo sapiens) (UniProt Q12791+Q2I0M4). Described as above. Conditions: U2OS BacMam BK variants, F380Y/Slo1WT/gamma1, at 30 µM.
Another assay relates to R275C. The description is as above. Conditions: U2OS BacMam BK variants, at 30 µM.
Assay [14] is described as follows: viability loss with induced miR-34 in A549 – imaging, A549 dox-inducible miR-34, nuclei and caspase counts, primary screen (AID 1347080;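 active means compounds whose cell count with miR-34 switched on is under 0.7 times the count with it off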). Conditions: A549 miR-34 inducible, Hoechst nuclei count, 48 h.
Setting [15] is: measured here: epithelial PC-3E GFP cell survival.
Setting [16] is: measured here: mesenchymal TEM4-18 mCherry cell survival.
Setting [17] is: MELAS cybrid survival, CellTiter-Glo 48 h, stronger effect = higher value.
Where [18] appears, read: Rieske KO mouse fibroblast survival, CellTiter-Glo 72 h.

Sequence of NAD(+) hydrolase SARM1 (Homo sapiens) (Q6SZW1 whole entry, looked up): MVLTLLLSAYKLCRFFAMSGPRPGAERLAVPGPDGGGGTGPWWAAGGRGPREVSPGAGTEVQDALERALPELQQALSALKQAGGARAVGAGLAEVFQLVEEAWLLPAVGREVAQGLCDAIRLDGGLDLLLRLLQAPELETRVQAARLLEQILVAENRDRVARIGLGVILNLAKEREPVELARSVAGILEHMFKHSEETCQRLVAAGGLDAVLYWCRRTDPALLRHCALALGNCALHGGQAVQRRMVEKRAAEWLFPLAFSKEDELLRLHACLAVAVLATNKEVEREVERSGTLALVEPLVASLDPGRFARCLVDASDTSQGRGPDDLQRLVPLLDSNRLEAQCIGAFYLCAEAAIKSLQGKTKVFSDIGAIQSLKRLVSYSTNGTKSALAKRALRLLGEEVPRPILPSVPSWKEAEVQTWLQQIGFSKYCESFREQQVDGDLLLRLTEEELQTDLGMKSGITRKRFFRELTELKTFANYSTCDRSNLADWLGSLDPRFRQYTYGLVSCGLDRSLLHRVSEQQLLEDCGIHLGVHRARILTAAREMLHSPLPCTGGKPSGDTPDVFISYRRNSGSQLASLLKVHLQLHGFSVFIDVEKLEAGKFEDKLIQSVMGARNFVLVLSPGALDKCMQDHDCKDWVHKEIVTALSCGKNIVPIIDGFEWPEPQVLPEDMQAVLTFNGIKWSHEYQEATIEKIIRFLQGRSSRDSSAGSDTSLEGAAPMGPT
Sequence of Calcium-activated potassium channel subunit alpha-1 (Homo sapiens) + Leucine-rich repeat-containing protein 26 (Homo sapiens) (Q2I0M4 whole entry, looked up, one chain of several): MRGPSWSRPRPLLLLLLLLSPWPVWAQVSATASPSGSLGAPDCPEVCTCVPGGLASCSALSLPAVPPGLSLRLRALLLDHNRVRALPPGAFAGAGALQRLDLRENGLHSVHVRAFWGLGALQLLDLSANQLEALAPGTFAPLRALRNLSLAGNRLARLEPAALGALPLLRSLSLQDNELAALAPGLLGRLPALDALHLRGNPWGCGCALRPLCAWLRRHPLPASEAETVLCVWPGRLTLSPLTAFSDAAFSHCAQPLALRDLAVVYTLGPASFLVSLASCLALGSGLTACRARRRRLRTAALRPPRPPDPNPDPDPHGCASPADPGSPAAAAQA
Sequence of 6-phosphogluconate dehydrogenase, decarboxylating (Homo sapiens) (P52209 whole entry, looked up): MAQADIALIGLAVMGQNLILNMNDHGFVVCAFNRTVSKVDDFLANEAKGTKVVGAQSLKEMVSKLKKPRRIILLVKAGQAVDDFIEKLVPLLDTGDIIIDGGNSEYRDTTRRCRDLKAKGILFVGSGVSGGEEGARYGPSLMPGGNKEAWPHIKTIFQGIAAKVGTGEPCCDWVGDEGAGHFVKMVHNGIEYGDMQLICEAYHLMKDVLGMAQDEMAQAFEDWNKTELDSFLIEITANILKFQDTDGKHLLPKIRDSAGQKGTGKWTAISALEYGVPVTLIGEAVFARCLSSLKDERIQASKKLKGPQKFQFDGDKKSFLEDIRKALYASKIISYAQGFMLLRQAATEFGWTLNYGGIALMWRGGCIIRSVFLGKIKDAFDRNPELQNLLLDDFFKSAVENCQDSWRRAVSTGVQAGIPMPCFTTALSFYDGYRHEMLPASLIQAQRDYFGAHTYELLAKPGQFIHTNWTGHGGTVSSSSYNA

With `CC1COc2c(N3CCN(C)CC3)c(F)cc3c(=O)c(C(=O)O)cn1c23` (stereo not given), the nuclear beta-catenin stimulation is -0.3% (inactive) in assay [1] (at 10 µM) and -0.9% in [1] (stimulation, at 2 µM). Moreover, the insulin secretion stimulation in assay [2] was 3.4% (inactive). Also, the viability decrease in [3] is 14.4% (inactive). Moreover, the tube area decrease in assay [4] was -15.9% (inactive). Moreover, the GLP1 secretion stimulation in assay [5] was 2.5% (inactive). Also, the inhibition of viability in [6] is 0.4% (inactive). Moreover, the viability decrease (inhibition) is -9.6% (inactive) in assay [7] and -8.7% (inactive) in [8]. Further, in assay [9], the inhibition was 0.495% (inactive). For the same compound, in assay [10], the red/green cell ratio (normalised) was 0.96 (inactive) and 1.29 (inactive). For the same compound, the normalised cell number in assay [10] (setting [15]) is 1.1 and 0.91; in [10] (setting [16]) it was 1.06 and 1.18. Further, the z-score in [11] (setting [17]) is -0.837 (inactive) and -0.951 (inactive) and -0.349 (inactive); in [11] (setting [18]) it was -0.0297 and -0.43 and -0.633. In assay [12], the remaining NAD was 10 nM (inactive). The log fold change Tl+ flux with F380Y is 0.0183 (inactive); in the assay with F380Y/beta1 it was -0.00501 (inactive); with F380Y/beta2Delta, 0.0472 (inactive); in the assay with F380Y/beta4, 0.0067 (inactive); in assay [13] it was 0.00974 (inactive); with R275C, 0.0249 (inactive).

For the compound `COc1c(N2CCNC(C)C2)c(F)cc2c(=O)c(C(=O)O)cn(C3CC3)c12` (stereo not given), the nuclear beta-catenin stimulation in assay [1] (at 10 µM) is 0.7% (inactive); in assay [1] (stimulation, at 2 µM) it was 2.5%. The insulin secretion stimulation in assay [2] is -1.15% (inactive). Besides, the viability decrease in assay [3] is 6.2% (inactive). Further, in assay [4], the tube area decrease was -12.3% (inactive). The GLP1 secretion stimulation in assay [5] is -2.4% (inactive). The inhibition of viability in [6] is 25.9% (inactive). For the same compound, the viability decrease (inhibition) in assay [7] was -16.2% (inactive); in assay [8] it was -9.8% (inactive). The inhibition in assay [9] was -4.88% (inactive). For the same compound, the red/green cell ratio (normalised) in assay [10] was 0.98 (inactive) and 0.92 (inactive). In addition, the normalised cell number in assay [10] (setting [15]) was 1.12 and 1.14; in assay [10] (setting [16]) it was 1.11 and 1.05. The fold change was 0.968 (inactive) and 0.875 (inactive) in assay [14] (stronger effect = lower value, cell number ratio, induced over uninduced); 1.74 and 1.47 and 1.16 in [14] (measured here: relative caspase fold change +Dox/-Dox). The cell count was 10600 and 11400 and 9660 in assay [14] (measured here: total cells with miR-34 induction, stronger effect = lower value); 10900 and 13100 and 11000 in assay [14] (measured here: total cells without miR-34 induction). For the same compound, the z-score in [11] (setting [17]) was 0.506 (inactive) and 0.393 (inactive); in assay [11] (setting [18]), -0.687 and -0.598. In addition, the remaining NAD in assay [12] is 10 nM (inactive). The log fold change Tl+ flux with F380Y was -0.00177 (inactive); with F380Y/beta1 it was -0.0535 (inactive); in the assay on F380Y/beta2Delta, -0.045 (inactive); with F380Y/beta4, -0.0127 (inactive); in [13], 0.0449 (inactive); in the assay with R275C, -0.0278 (inactive).

As to `COCCOC(=O)C1=C(C)NC(C)=C(C(=O)OC(C)C)C1c1cccc([N+](=O)[O-])c1` (stereo not given), the nuclear beta-catenin stimulation in [1] (at 10 µM) was -0.6% (inactive); in assay [1] (stimulation, at 2 µM) it was 1.2%. For the same compound, the insulin secretion stimulation in [2] is -0.5% (inactive). Moreover, the viability decrease in [3] was 46.2% (inactive). Further, in assay [4], the tube area decrease was -1.2% (inactive). The GLP1 secretion stimulation in assay [5] was -0.1% (inactive). Also, the inhibition of viability in assay [6] was 77.9% (active). Besides, the figures for the viability decrease (inhibition) in assay [7] and in assay [8] were 55.7% (active) and 27.1% (inactive), respectively. The inhibition in [9] was 2.88% (inactive). Further, the red/green cell ratio (normalised) in assay [10] was 1.09 (inactive). The normalised cell number turned out to be 1.07 in [10] (setting [15]) and 1.17 in assay [10] (setting [16]). Further, the z-score is -0.249 (inactive) and 1.31 (inactive) and 0.763 (inactive) in assay [11] (setting [17]); -0.137 and 1.51 and 1.35 in [11] (setting [18]). Moreover, the remaining NAD in assay [12] was 10 nM (inactive). Also, the log fold change Tl+ flux is -0.0169 (inactive) with F380Y; 0.0464 (inactive) with F380Y/beta1; -0.122 (active) with F380Y/beta2Delta; -0.126 (active) in the assay on F380Y/beta4; 0.0377 (inactive) in assay [13]; -0.000869 (inactive) in the assay on R275C.
